{"source": "PubChem BioAssay (NCATS)", "note": "Values joined by “and” are separate entries in the source; they are usually repeats but may differ in a detail not shown here. Equal entries are not always repeated. Records with an inconclusive call do not appear. More than one record can exist for a structure, and the calls need not agree. Values without a mark were called inactive. Calls follow the shape of the dose curve; as a rule, active = well fitted inhibition curve with a large enough effect; inconclusive = small, poorly fitted or top-dose-only effect; inactive = flat fitted curve, though single readings scatter. % is scaled to controls: 0 for no effect and ±100 for the full control effect.", "data": [{"assay": "Drug repurposing screens with cells derived from glioblastoma tumor samples (AID 1345199); also: nearly all actives have a fitted effect of over 40% in size", "details": "GBM patient neurospheres viability, ATP luminescence, 48 h; at 45.9 µM (top of the series); tumour line D", "summary_of_the_method": "(§1)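 Primary testing used CD133+ neurospheres from four GBM patients, seven concentrations, 48 h exposure and ATP-based viability; confirmation added three slower-growing patient lines.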", "values": [{"smiles": "N=C(N)N", "activity, negative = cell killing": "-23.5%"}, {"smiles": "O=C(/C=C/c1ccccc1)NCCO", "activity, negative = cell killing": "-5.87%"}, {"smiles": "COc1cc2c3cc1Oc1cc(ccc1O)C[C@@H]1c4c(cc(OC)c(O)c4Oc4ccc(cc4)C[C@@H]3N(C)CC2)CC[N+]1(C)C", "activity, negative = cell killing": "-8.25%"}, {"smiles": "O=C(Nc1ccc(C(=O)O)c(O)c1)c1ccccc1", "activity, negative = cell killing": "-3.46%"}, {"smiles": "CO[C@@]1(NC(=O)Cc2cccs2)C(=O)N2C(C(=O)O)=C(COC(N)=O)CS[C@@H]21", "activity, negative = cell killing": "-2.17% and -11.4%"}, {"smiles": "Nc1ccc(O)c(C(=O)O)c1", "activity, negative = cell killing": "5.07%"}, {"smiles": "C=CCCCCCCCCC(=O)O", "activity, negative = cell killing": "-8.73%"}, {"smiles": "Nc1c(CC(=O)O)cccc1C(=O)c1ccc(Br)cc1", "activity, negative = cell killing": "-6.69%"}, {"smiles": "O=C(OCc1ccccc1)c1ccccc1", "activity, negative = cell killing": "-19%"}, {"smiles": "CN(C)[C@@H]1C(=O)C(C(=O)NCN2CCCC2)=C(O)[C@@]2(O)C(=O)C3=C(O)c4c(O)cccc4[C@@](C)(O)C3C[C@@H]12", "note": "(some centres not stated)", "activity, negative = cell killing": "-31.8%"}, {"smiles": "CC(C(=O)O)c1ccc2c(c1)[nH]c1ccc(Cl)cc12", "note": "(configuration not stated)", "activity, negative = cell killing": "-15.7%"}, {"smiles": "CCCOC(=O)c1ccc(O)cc1", "activity, negative = cell killing": "-17.2%"}, {"smiles": "CCCCCCCCCCCC(=O)[O][Sn]([CH2]CCC)([CH2]CCC)[O]C(=O)CCCCCCCCCCC", "activity, negative = cell killing": "-3.33%"}, {"smiles": "CCOC(=O)c1ccccc1O", "activity, negative = cell killing": "-0.79% and -11.1%"}, {"smiles": "c1ccc2sc(SSc3nc4ccccc4s3)nc2c1", "activity, negative = cell killing": "-20.4%"}, {"smiles": "CC(=O)c1ccc(OCC(=O)N2CCCCC2)cc1", "activity, negative = cell killing": "-17.5%"}, {"smiles": "CCOc1ccc2nc(S(N)(=O)=O)sc2c1", "activity, negative = cell killing": "-17.7%"}, {"smiles": "CCCCCCCCCCCCCCCC(=O)OC(C)C", "activity, negative = cell killing": "-2.14%"}, {"smiles": "CCCCCCCCCCCCCCCCCC(=O)O", "activity, negative = cell killing": "-11.1%"}, {"smiles": "CCC1C(=O)OCC1Cc1cncn1C", "note": "(configuration not stated)", "activity, negative = cell killing": "-8.25%"}, {"smiles": "Nc1ccc(C(=O)O)c(O)c1", "activity, negative = cell killing": "3.71%"}]}, {"assay": "Drug repurposing screens with cells derived from glioblastoma tumor samples (AID 1345199)", "details": "GBM patient neurospheres viability, ATP luminescence, 48 h; at 46 µM (top of the series); tumour line A", "summary_of_the_method": "as §1", "units": {"activity, negative = cell killing": "%"}, "values": [{"smiles": "N=C(N)N", "activity, negative = cell killing": -16.6}, {"smiles": "C=CCCCCCCCCC(=O)O", "activity, negative = cell killing": -10.4}, {"smiles": "Nc1c(CC(=O)O)cccc1C(=O)c1ccc(Br)cc1", "activity, negative = cell killing": -19.8}, {"smiles": "O=C(OCc1ccccc1)c1ccccc1", "activity, negative = cell killing": -13.2}, {"smiles": "CC(C(=O)O)c1ccc2c(c1)[nH]c1ccc(Cl)cc12", "note": "(configuration not stated)", "activity, negative = cell killing": -16.3}, {"smiles": "CCCCCCCCCCCC(=O)[O][Sn]([CH2]CCC)([CH2]CCC)[O]C(=O)CCCCCCCCCCC", "activity, negative = cell killing": -28.7}, {"smiles": "CCOC(=O)c1ccccc1O", "activity, negative = cell killing": -24.1}, {"smiles": "c1ccc2sc(SSc3nc4ccccc4s3)nc2c1", "activity, negative = cell killing": -26.6}, {"smiles": "CC(=O)c1ccc(OCC(=O)N2CCCCC2)cc1", "activity, negative = cell killing": -29.4}, {"smiles": "CCCCCCCCCCCCCCCC(=O)OC(C)C", "activity, negative = cell killing": -26.7}, {"smiles": "CCCCCCCCCCCCCCCCCC(=O)O", "activity, negative = cell killing": -19.5}, {"smiles": "CCC1C(=O)OCC1Cc1cncn1C", "note": "(configuration not stated)", "activity, negative = cell killing": -25.3}, {"smiles": "Nc1ccc(C(=O)O)c(O)c1", "activity, negative = cell killing": -9.87}]}, {"assay": "Drug repurposing screens with cells derived from glioblastoma tumor samples (AID 1345199)", "details": "GBM patient neurospheres viability, ATP luminescence, 48 h; at 46.1 µM (top of the series); tumour line C", "summary_of_the_method": "as §1", "values": [{"smiles": "N=C(N)N", "activity, negative = cell killing": "-13.1%"}, {"smiles": "O=C(/C=C/c1ccccc1)NCCO", "activity, negative = cell killing": "-18.2%"}, {"smiles": "COc1cc2c3cc1Oc1cc(ccc1O)C[C@@H]1c4c(cc(OC)c(O)c4Oc4ccc(cc4)C[C@@H]3N(C)CC2)CC[N+]1(C)C", "activity, negative = cell killing": "7.69%"}, {"smiles": "O=C(Nc1ccc(C(=O)O)c(O)c1)c1ccccc1", "activity, negative = cell killing": "-18.9%"}, {"smiles": "CO[C@@]1(NC(=O)Cc2cccs2)C(=O)N2C(C(=O)O)=C(COC(N)=O)CS[C@@H]21", "activity, negative = cell killing": "-9.41% and -2.11%"}, {"smiles": "Nc1ccc(O)c(C(=O)O)c1", "activity, negative = cell killing": "2.81%"}, {"smiles": "C=CCCCCCCCCC(=O)O", "activity, negative = cell killing": "6.77%"}, {"smiles": "Nc1c(CC(=O)O)cccc1C(=O)c1ccc(Br)cc1", "activity, negative = cell killing": "10.2%"}, {"smiles": "O=C(OCc1ccccc1)c1ccccc1", "activity, negative = cell killing": "-10.1%"}, {"smiles": "CN(C)[C@@H]1C(=O)C(C(=O)NCN2CCCC2)=C(O)[C@@]2(O)C(=O)C3=C(O)c4c(O)cccc4[C@@](C)(O)C3C[C@@H]12", "note": "(some centres not stated)", "activity, negative = cell killing": "27.9%"}, {"smiles": "CC(C(=O)O)c1ccc2c(c1)[nH]c1ccc(Cl)cc12", "note": "(configuration not stated)", "activity, negative = cell killing": "-19.6%"}, {"smiles": "CCCOC(=O)c1ccc(O)cc1", "activity, negative = cell killing": "-7.69%"}, {"smiles": "CCCCCCCCCCCC(=O)[O][Sn]([CH2]CCC)([CH2]CCC)[O]C(=O)CCCCCCCCCCC", "activity, negative = cell killing": "-3.83%"}, {"smiles": "CCOC(=O)c1ccccc1O", "activity, negative = cell killing": "-28.6% and -1.56%"}, {"smiles": "c1ccc2sc(SSc3nc4ccccc4s3)nc2c1", "activity, negative = cell killing": "-28%"}, {"smiles": "CCCC(=O)OC[C@@H](OC(=O)CCC)[C@@H](OC(=O)CCC)[C@H](Cn1c2nc(=O)[nH]c(=O)c-2nc2cc(C)c(C)cc21)OC(=O)CCC", "activity, negative = cell killing": "-29.1%"}, {"smiles": "CC(=O)c1ccc(OCC(=O)N2CCCCC2)cc1", "activity, negative = cell killing": "-5.72%"}, {"smiles": "CCOc1ccc2nc(S(N)(=O)=O)sc2c1", "activity, negative = cell killing": "1.48%"}, {"smiles": "CCCCCCCCCCCCCCCC(=O)OC(C)C", "activity, negative = cell killing": "4.29%"}, {"smiles": "CCCCCCCCCCCCCCCCCC(=O)O", "activity, negative = cell killing": "-22.7%"}, {"smiles": "CCC1C(=O)OCC1Cc1cncn1C", "note": "(configuration not stated)", "activity, negative = cell killing": "-11.8%"}, {"smiles": "Nc1ccc(C(=O)O)c(O)c1", "activity, negative = cell killing": "-6.08%"}, {"smiles": "[O-][n+]1ccccc1SSc1cccc[n+]1[O-]", "activity, negative = cell killing": "-16.3%"}]}]}
